According to PubChem BioAssay (NCATS):
Records with an inconclusive call do not appear. Activity calls are given as the source filed them. Calls follow the shape of the full dose curve. Residues, ends and D or L forms follow the SMILES beside them.

molecular target: Peroxisome proliferator-activated receptor delta (Homo sapiens) (UniProt Q03181); assay: qHTS assay for small molecule agonists of peroxisome proliferator-activated receptor delta signaling (AID 588534); settings: HEK293T PPARdelta-UAS-bla, beta-lactamase ratio, 18 h; series mostly up to 76.7 µM; activation: at the top concentration;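 also: 0% = DMSO basal wells and 100% = positive control agonist at 10 µM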
Sequence (Q03181 whole entry, looked up): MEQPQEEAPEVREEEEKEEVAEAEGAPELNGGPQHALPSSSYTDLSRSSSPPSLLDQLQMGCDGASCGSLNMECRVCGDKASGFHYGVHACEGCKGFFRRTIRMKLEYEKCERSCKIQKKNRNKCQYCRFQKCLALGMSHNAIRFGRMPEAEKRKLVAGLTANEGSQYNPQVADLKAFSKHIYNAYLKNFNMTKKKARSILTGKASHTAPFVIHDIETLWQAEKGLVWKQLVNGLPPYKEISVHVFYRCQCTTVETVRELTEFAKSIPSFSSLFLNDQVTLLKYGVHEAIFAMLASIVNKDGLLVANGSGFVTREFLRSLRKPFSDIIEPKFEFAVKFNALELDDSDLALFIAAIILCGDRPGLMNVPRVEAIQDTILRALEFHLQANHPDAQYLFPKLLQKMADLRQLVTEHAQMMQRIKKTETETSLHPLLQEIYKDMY
Excerpt: NIH Chemical Genomics Center [NCGC] U.S. Environmental Protection Agency [EPA] National Institutes of Environmental Health Sciences [NIEHS] National Toxicology Program [NTP] NCGC Assay Overview The Peroxisome proliferator-activated receptors (PPARs) are lipid-activated transcription factors of the nuclear receptor superfamily with three distinct subtypes namely PPAR alpha, PPAR delta (also called PPAR beta) and PPAR gamma. All these subtypes heterodimerizes with Retinoid X receptor (RXR) and have different physiological functions. […] This role of PPAR delta implicates the potential use of its ligands in the treatment of metabolic disorders.
Compounds were screened in a titration series in 1536-well format. […] Concentration-response titration points for each compound were fitted to the Hill equation yielding concentrations of half-maximal stimulation (EC50) and maximal response (efficacy) values. qHTS protocol for PPAR-delta beta-lactamase assay in agonist mode [Step] [Parameter] [Value] [Description] 1. Reagent; 6 uL; 4000 cells/well 2. Incubation; 37 C for 5 hrs 3. Compounds; 23 nL; 0.59 nM to 92 uM 4. […] Incubation; 37 C for 18 hrs 6. Detection reagent; 1 uL of CCF4-dye 7. Incubation; RT for 2 hrs 8. Detection; Fluorescence; Envision plate reader

Structure (SMILES) | outcome | activation
C=CCc1ccc(O)c(OC)c1 | inactive | 
C[C@]1(O)CC[C@H]2[C@@H]3CCC4=CC(=O)CC[C@]4(C)[C@@]3(F)[C@@H](O)C[C@@]21C |  | -4.57% (inactive)
CCOP(=S)(OCC)Oc1ccc2c(C)c(Cl)c(=O)oc2c1 |  | -10.2% (inactive)
CC(=O)NS(=O)(=O)c1ccc(N)cc1 |  | -5.9% (inactive)
CC(=O)OCC(COC(C)=O)OC(C)=O | inactive | 
CO/N=C(/C(=O)N[C@@H]1C(=O)N2C(C(=O)O)=C(COC(N)=O)CS[C@H]12)c1ccco1 |  | 0.209% (inactive)
O=C(c1ccccc1)C(O)c1ccccc1 (stereo not given) | inactive | 
COC(=O)[C@H](Cc1ccccc1)NC(=O)[C@@H](N)CC(=O)O (H-Asp-Phe-OMe) | inactive | 
Nc1nc(Cl)nc2c1ncn2[C@H]1C[C@H](O)[C@@H](CO)O1 |  | -13% (inactive)
Cc1cc(C)nc(NS(=O)(=O)c2ccc(N)cc2)n1 | inactive | 
Nc1ccc(S(N)(=O)=O)cc1 |  | -5.42% (inactive)
Cn1c(=O)c2[nH]cnc2n(C)c1=O |  | 5.3% (inactive)
CC(C)c1cccc(C(C)C)c1O |  | 7.79% (inactive)
COc1cc(C=O)ccc1O | inactive | 
Oc1ccc(Cl)cc1 |  | 9.11% (inactive)
O=C(O)/C=C\C(=O)O |  | 7.55% (inactive)
COP(=S)(OC)Oc1ccc(SC)c(C)c1 | inactive | 
Nc1ccc(C(=O)O)cc1 |  | -3.22% (inactive)
COP(=S)(OC)SCN1C(=O)c2ccccc2C1=O |  | -10.7% (inactive)
O=C(O)Cc1cccc2ccccc12 | inactive | 

Structure (SMILES) | outcome | activation
COC(=O)c1ccc(O)cc1 |  | -3.13% (inactive)
CC(C)Cc1ccc(C(C)C(=O)O)cc1 (stereo not given) |  | -1.31% (inactive)
COP(=S)(OC)Oc1cc(Cl)c(Cl)cc1Cl |  | -1.69% (inactive)
CCCCOC(=O)c1ccc(O)cc1 | inactive | 
CC(O)CN(CCN(CC(C)O)CC(C)O)CC(C)O (stereo not given) |  | 8.65% (inactive)
CC(O)C(=O)O (stereo not given) |  | 5.68% (inactive)
O=c1[nH]cnc2[nH]ncc12 |  | 12.3% (inactive)
CCCCOC(=O)c1ccc(N)cc1 |  | 0.69% (inactive)
O=C(OCc1ccccc1)c1ccccc1 |  | 2.46% (inactive)
O=C1c2c(O)cccc2Cc2cccc(O)c21 |  | 3.65% (inactive)
Cc1cc(=O)[nH]c(=S)[nH]1 |  | 1.21% (inactive)
Nc1ccccc1 |  | 11.5% (inactive)
NC(=O)N1c2ccccc2C=Cc2ccccc21 | inactive | 
CCCCCCCCCCCCCCCC(=O)OC(C)C |  | -1.12% (inactive)
CCCC(C)(COC(N)=O)COC(N)=O |  | 1.97% (inactive)
CC(=O)N1CCN(c2ccc(OC[C@H]3CO[C@](Cn4ccnc4)(c4ccc(Cl)cc4Cl)O3)cc2)CC1 |  | -14.1% (inactive)
NC(=O)c1ccccc1O |  | 3.83% (inactive)
CC1CC(OC(=O)c2ccccc2O)CC(C)(C)C1 (stereo not given) |  | 10.4% (inactive)
[N-]=[N+]=CC(=O)OC[C@H](N)C(=O)O |  | -1.01% (inactive)
C[C@]12CCC(=O)C=C1CC[C@@H]1[C@@H]2CC[C@]2(C)C(=O)CC[C@@H]12 |  | -6.16% (inactive)
